Assay results as given in PubChem BioAssay (NCI).
Compounds without any hit were thinned out: in the full panel of roughly 83,000, 20% have a hit.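 Cell lines were cultured in 96-well plates, exposed to a single compound concentration, and assessed for percent growth 48 hours later.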 The source made the active and inactive calls. Rule for the calls: active = growth percent below 10; inactive = the rest.

Assays:
Assay in all cases: NCI-60 one-dose screen, 48 h (100 = growth as untreated, 0 = no growth, -100 = all killed)
Settings in all cases: 10 µM unless noted
DU-145 prostate = test system: DU-145 prostate
K-562 leukemia = test system: K-562 leukemia
MALME-3M melanoma = test system: MALME-3M melanoma
MDA-MB-231 breast = test system: MDA-MB-231 breast
SF-268 CNS = test system: SF-268 CNS
SF-295 CNS = test system: SF-295 CNS
SF-539 CNS = test system: SF-539 CNS
UACC-257 melanoma = test system: UACC-257 melanoma
M14 melanoma = test system: M14 melanoma
RXF 393 renal = test system: RXF 393 renal

Measured: growth

CCCCCCCCc1ccc(CCC(N)(CO)CO)cc1
inactive: MALME-3M melanoma 26.2% | SF-268 CNS 20.3% | SF-295 CNS 67.9% | SF-539 CNS 17.3% | UACC-257 melanoma 53.7% | M14 melanoma 50%
active: DU-145 prostate 3.12% | K-562 leukemia -25.2% | MDA-MB-231 breast -24.1%

N=C(N)N=Nc1ccc(NN=C(N)N)c2ccccc12
inactive: DU-145 prostate 113% | K-562 leukemia 103% | MALME-3M melanoma 146% | MDA-MB-231 breast 101% | RXF 393 renal 142% | SF-295 CNS 106% | UACC-257 melanoma 105% | M14 melanoma 75.9%

CNc1ccc(Nc2ccc(S(=O)(=O)O)cc2)c2c1C(=O)c1ccccc1C2=O
inactive: DU-145 prostate 112% | K-562 leukemia 101% | MALME-3M melanoma 110% | MDA-MB-231 breast 111% | RXF 393 renal 104% | SF-268 CNS 114% | SF-539 CNS 101% | UACC-257 melanoma 107% | M14 melanoma 112%

COC(=O)CC(=O)C(=O)OC
inactive: DU-145 prostate 108% | K-562 leukemia 101% | MALME-3M melanoma 107% | MDA-MB-231 breast 115% | RXF 393 renal 104% | SF-268 CNS 97.4% | SF-539 CNS 102% | UACC-257 melanoma 102% | M14 melanoma 100%

NC(N)=N/N=C/c1cccc(Br)c1
inactive: DU-145 prostate 118% | K-562 leukemia 93.6% | MALME-3M melanoma 100% | MDA-MB-231 breast 105% | RXF 393 renal 95.8% | SF-295 CNS 99.3% | SF-539 CNS 101% | UACC-257 melanoma 106% | M14 melanoma 92.8%

O=C(Oc1ccccc1)c1ccccc1Cl
inactive: DU-145 prostate 114% | K-562 leukemia 107% | MALME-3M melanoma 101% | MDA-MB-231 breast 111% | RXF 393 renal 110% | SF-295 CNS 110% | SF-539 CNS 94.2% | UACC-257 melanoma 102% | M14 melanoma 102%

Cc1c([C@H](C(Cl)Cl)[C@H](O)[C@H]2C[C@H](C)C(=O)O2)ccc2c1C(=O)[C@H]1[C@H]2C[C@@H](Br)[C@@]23O[C@@H](CO[C@H]2O)CC13C (some centres not stated)
active: DU-145 prostate -34.9% | K-562 leukemia 7.69% | MDA-MB-231 breast 4.9%
inactive: MALME-3M melanoma 77.9% | RXF 393 renal 15.5% | SF-268 CNS 33% | UACC-257 melanoma 61.9% | M14 melanoma 33.2%

CC(=O)O.[In]
inactive: DU-145 prostate 113% | K-562 leukemia 96.7% | MALME-3M melanoma 109% | MDA-MB-231 breast 116% | RXF 393 renal 106% | SF-268 CNS 103% | SF-539 CNS 110% | UACC-257 melanoma 94.3% | M14 melanoma 105%

COc1cc2cc3cc4cc(OC)c(OC)cc4c(C)[n+]3cc2cc1OC (tested in a mixture with another compound)
inactive: DU-145 prostate 79.3% | K-562 leukemia 58.1% | MALME-3M melanoma 86.2% | MDA-MB-231 breast 94.5% | SF-268 CNS 39.4% | SF-295 CNS 70.7% | SF-539 CNS 85% | UACC-257 melanoma 51.1% | M14 melanoma 78.4%

C=CCNCCC#N
inactive: DU-145 prostate 113% | K-562 leukemia 109% | MALME-3M melanoma 114% | MDA-MB-231 breast 119% | RXF 393 renal 109% | SF-268 CNS 112% | SF-539 CNS 107% | UACC-257 melanoma 111% | M14 melanoma 101%

CC(Br)c1nc2ccccc2cc1C(N)=O (configuration not stated)
inactive: DU-145 prostate 102% | K-562 leukemia 90.9% | MALME-3M melanoma 101% | MDA-MB-231 breast 118% | RXF 393 renal 109% | SF-268 CNS 104% | SF-539 CNS 103% | UACC-257 melanoma 119% | M14 melanoma 109%

O=C1C=C(OCC=C(C(F)(F)F)C(F)(F)F)c2ccccc2C1=O
inactive: UACC-257 melanoma 45.8% | M14 melanoma 26%
active: DU-145 prostate -15% | K-562 leukemia -15.5% | MALME-3M melanoma -34.8% | MDA-MB-231 breast 7.59% | RXF 393 renal -82.5% | SF-268 CNS 0.611%

CCCCS(=O)(=O)c1cc(Nc2ccc(O)c3c2C(=O)c2ccccc2C3=O)ccc1C
inactive: DU-145 prostate 42.1% | K-562 leukemia 67% | MDA-MB-231 breast 71.8% | RXF 393 renal 76.1% | SF-268 CNS 84.5% | SF-539 CNS 86.8% | UACC-257 melanoma 75.8% | M14 melanoma 21%
active: MALME-3M melanoma 2.26%

CCOc1ccccc1/C=N\N=C(N/N=C/c1ccccc1OCC)N/N=C/c1ccccc1OCC
active: MDA-MB-231 breast 9.5% | SF-295 CNS 9.61% | UACC-257 melanoma 7.38%
inactive: DU-145 prostate 16.1% | K-562 leukemia 21.4% | MALME-3M melanoma 24.1% | RXF 393 renal 19.2% | M14 melanoma 32.3%

CC(=O)Nc1ccc(CC#N)cc1Br
inactive: DU-145 prostate 107% | K-562 leukemia 111% | MALME-3M melanoma 101% | MDA-MB-231 breast 112% | SF-268 CNS 106% | SF-295 CNS 105% | SF-539 CNS 103% | UACC-257 melanoma 103% | M14 melanoma 105%

CC(CCN1CCN(CCC(C)CC(C)(C)C)C1CC(C)CC(C)(C)C)CC(C)(C)C (configuration not stated)
inactive: DU-145 prostate 103% | K-562 leukemia 58.2% | MALME-3M melanoma 99.2% | MDA-MB-231 breast 105% | SF-268 CNS 91.5% | SF-295 CNS 114% | SF-539 CNS 91.5% | UACC-257 melanoma 107% | M14 melanoma 100%

NC(CSC(c1ccccc1)(c1ccccc1)c1ccccc1)C(=O)NCC(=O)O (configuration not stated)
inactive: DU-145 prostate 111% | K-562 leukemia 54.2% | MALME-3M melanoma 52.9% | MDA-MB-231 breast 61.2% | RXF 393 renal 22.6% | SF-268 CNS 67.3% | SF-539 CNS 21.3% | UACC-257 melanoma 54.9% | M14 melanoma 44.6%

N#CCc1ncc(-c2ccc(C(F)(F)F)cc2)c(NC2CCCCCC2)n1
active: K-562 leukemia 4.45% [100 µM]
inactive: DU-145 prostate 28.5% [100 µM] | MALME-3M melanoma 25.7% [100 µM] | MDA-MB-231 breast 37.4% [100 µM] | RXF 393 renal 36.4% [100 µM] | SF-268 CNS 30.5% [100 µM] | SF-539 CNS 67.2% [100 µM] | UACC-257 melanoma 23.3% [100 µM] | M14 melanoma 19% [100 µM]

CCN(CC)CCNc1ncnc2c1cnn2-c1ccc(Cl)cc1
inactive: DU-145 prostate 94.5% | K-562 leukemia 45% | MALME-3M melanoma 88.9% | MDA-MB-231 breast 61.1% | SF-268 CNS 81.7% | SF-295 CNS 85.7% | SF-539 CNS 70%

O=C(N/N=C\c1ccc(-c2ccc(Br)cc2)o1)c1cc2oc(-c3cccc(C(F)(F)F)c3)cc2[nH]1
active: UACC-257 melanoma -48.2%
inactive: DU-145 prostate 126% | K-562 leukemia 90.2% | MALME-3M melanoma 97.1% | MDA-MB-231 breast 111% | SF-268 CNS 87.7% | SF-539 CNS 97.9%

Cn1c2ccccc2c2ccccc21
inactive: DU-145 prostate 106% | K-562 leukemia 89.3% | MALME-3M melanoma 101% | MDA-MB-231 breast 108% | RXF 393 renal 111% | SF-268 CNS 103% | SF-539 CNS 108% | UACC-257 melanoma 94.8% | M14 melanoma 99.3%

O=C(c1ccccc1)c1ccccc1-c1ccccc1
inactive: DU-145 prostate 51.1% | K-562 leukemia 14.5% | MALME-3M melanoma 49.4% | MDA-MB-231 breast 42.1% | SF-268 CNS 45.4% | SF-295 CNS 17.1% | SF-539 CNS 20.4% | UACC-257 melanoma 55.4%
active: M14 melanoma 0.878%

O=C(CN1CCN(c2cccc(Cl)c2)CC1)N1CCN(c2nnc(-c3ccc(Cl)cc3)c(-c3ccc(Cl)cc3)n2)CC1
inactive: DU-145 prostate 94.8% | K-562 leukemia 38.8% | MALME-3M melanoma 105% | MDA-MB-231 breast 86.8% | SF-268 CNS 89.8% | SF-295 CNS 84.3% | SF-539 CNS 74.4% | M14 melanoma 106%

O=C1OC(c2ccc(-c3ccccc3)cc2)=C/C1=C/c1c2ccccc2cc2ccccc12
inactive: DU-145 prostate 121% | K-562 leukemia 93.3% | MALME-3M melanoma 113% | MDA-MB-231 breast 98.5% | SF-268 CNS 95.9% | SF-539 CNS 110%
active: UACC-257 melanoma -47.9%

CC(=N\N=C(N)N)/C(=N/N=C(N)N)c1ccccc1
inactive: DU-145 prostate 51.7% | K-562 leukemia 91.3% | MALME-3M melanoma 99.2% | MDA-MB-231 breast 116% | RXF 393 renal 104% | SF-295 CNS 99.1% | SF-539 CNS 74.6% | UACC-257 melanoma 93.2% | M14 melanoma 88.6%

COC(=O)c1cc(Nc2ccc(O)c3c2C(=O)c2c([N+](=O)[O-])ccc(O)c2C3=O)cc(C(=O)OC)c1
active: DU-145 prostate -59.1% | MALME-3M melanoma -51.1% | M14 melanoma -66.5%
inactive: K-562 leukemia 72.9% | MDA-MB-231 breast 90.4% | RXF 393 renal 51.9% | SF-268 CNS 55.1% | SF-539 CNS 84% | UACC-257 melanoma 12.1%

C=C(C)C(C(=O)OCC)(C(=O)OCC)C(C)C
inactive: DU-145 prostate 120% | K-562 leukemia 116% | MALME-3M melanoma 110% | MDA-MB-231 breast 112% | RXF 393 renal 112% | SF-268 CNS 112% | SF-539 CNS 105% | UACC-257 melanoma 107% | M14 melanoma 110%

CC1(C)N=C(N)N=C(N)N1c1cccc(CCCCOc2ccccc2)c1
inactive: DU-145 prostate 27.6% | K-562 leukemia 16.2% | MALME-3M melanoma 43.1% | MDA-MB-231 breast 46.8% | RXF 393 renal 50.2% | SF-268 CNS 27.2% | SF-539 CNS 34.1% | UACC-257 melanoma 28.7% | M14 melanoma 23.6%

CC(=O)Nc1ccc(S(=O)(=O)Cl)cc1
inactive: DU-145 prostate 107% | K-562 leukemia 98.1% | MALME-3M melanoma 111% | MDA-MB-231 breast 118% | RXF 393 renal 96.2% | SF-268 CNS 109% | SF-539 CNS 100% | UACC-257 melanoma 131% | M14 melanoma 118%

COC(=O)C(C(=O)OC)C(Br)C(Br)C(Br)c1ccccc1 (configuration not stated)
inactive: DU-145 prostate 89.5% | K-562 leukemia 24.8% | MALME-3M melanoma 101% | MDA-MB-231 breast 117% | RXF 393 renal 57.5% | SF-268 CNS 99.2% | SF-539 CNS 98% | UACC-257 melanoma 82.7% | M14 melanoma 104%

O=C1CSC(c2ccccc2Cl)N1c1nnc(-c2ccncc2)o1 (configuration not stated)
inactive: DU-145 prostate 106% | K-562 leukemia 104% | MALME-3M melanoma 120% | MDA-MB-231 breast 97.7% | RXF 393 renal 101% | SF-268 CNS 99.5% | UACC-257 melanoma 98.2% | M14 melanoma 96.8%
